From PubChem BioAssay
In the library only some 4.6% were active in any assay of this set; here they are far more common.
FAS-TE inh = FAS thioesterase domain inhibitors, primary screen, biochemical, fluorescence intensity, uHTS; recombinant FAS-TE, OMFH fluorogenic substrate, fluorescence endpoint; inhibition, % at 15 µM; 0.67% of 360,000 active; AID 602261, 2012; Fatty acid synthase (Homo sapiens), P49327;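 active = compounds whose normalised, plate-corrected inhibition of enzyme fluorescence in the single-dose primary screen is 50% or more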;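 also: 0% = DMSO with enzyme and 100% = substrate without enzyme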
NR3A LBD binder = binders of NR3A ligand-binding domain, primary screen, biophysical, differential scanning fluorimetry, uHTS; NR3A LBD differential scanning fluorimetry, Tm shift; 0% = protein alone, 100% = glycine-bound protein; Tm shift relative to glycine control, % at 25 µM; 2.5% of 340,000 active;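 active = melting temperature shift of at least 10% of the positive control shift, at one fixed dose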
ADAM10 inh = human ADAM10 inhibitors, primary screen, biochemical, QFRET, HTS; Disintegrin and metalloproteinase domain-containing protein 10 (Homo sapiens), O14672; recombinant ADAM10, EDANS/DABCYL FRET peptide cleavage, 3 h; inhibition, % at 7 µM; 0.62% of 370,000 active; AID 720582, 2013;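 active = inhibition above a per-campaign cutoff equal to the mean of compounds falling between control-based bounds plus 3 SD, cut at about 20% in these data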;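 also: 0% = DMSO wells while the 100% control is not disclosed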
KLK7 zymogen act = proKLK7 zymogen activators, primary screen, biochemical, fluorescence intensity; 0.9% of 370,000 active; Kallikrein-7 (Homo sapiens), P49862; AID 652039, 2013; activation, % at 7 µM; purified proKLK7, EDANS-DABCYL substrate fluorescence; 100% is mature enzyme control, 0% vehicle;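 active = activation above the mean of all tested compounds plus 3 SD, computed per campaign excluding outliers beyond control limits, cut at about 13% in these data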
ADAM17 inh = ADAM17 inhibitors, primary screen, biochemical, QFRET; recombinant ADAM17, EDANS/DABCYL FRET peptide cleavage; 0.83% of 370,000 active; Disintegrin and metalloproteinase domain-containing protein 17 (Homo sapiens), P78536; AID 720648, 2013; inhibition, % at 6.95 µM;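 active = inhibition above the mean of compounds lying between control limits plus 3 SD, set per campaign, cut at about 8.5% in these data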;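 also: 0% = DMSO-only wells as the low control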
Target sequence (P78536 215-824 limits assumed): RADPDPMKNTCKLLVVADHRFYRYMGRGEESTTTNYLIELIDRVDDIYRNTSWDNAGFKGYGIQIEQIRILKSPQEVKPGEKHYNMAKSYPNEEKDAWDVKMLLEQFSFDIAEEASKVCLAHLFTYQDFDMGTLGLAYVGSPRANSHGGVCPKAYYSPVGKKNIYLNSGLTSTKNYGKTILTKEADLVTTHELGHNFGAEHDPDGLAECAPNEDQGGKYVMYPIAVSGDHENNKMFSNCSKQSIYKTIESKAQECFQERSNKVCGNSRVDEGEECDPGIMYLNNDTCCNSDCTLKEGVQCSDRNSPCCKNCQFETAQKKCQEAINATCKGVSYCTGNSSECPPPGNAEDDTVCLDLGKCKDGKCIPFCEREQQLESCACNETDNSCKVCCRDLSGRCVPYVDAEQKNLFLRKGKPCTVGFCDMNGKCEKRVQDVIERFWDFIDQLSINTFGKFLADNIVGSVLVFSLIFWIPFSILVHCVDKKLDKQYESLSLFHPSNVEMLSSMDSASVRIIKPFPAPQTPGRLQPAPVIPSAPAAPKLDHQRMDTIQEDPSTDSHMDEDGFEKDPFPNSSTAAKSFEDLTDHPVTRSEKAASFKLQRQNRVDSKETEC
ADAM10 confirm = human ADAM10 inhibitors, confirmation, biochemical, QFRET, triplicate. shares compounds with ADAM10 inh. ADAM10 QFRET peptide cleavage, EDANS fluorescence. inhibition, % at 6.95 µM. 1% of 2,100 active;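 active = inhibition above about 20% chosen separately for each screening run, limit read from the data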;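 also: 0% = DMSO wells and 100% = marimastat wells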
ADAM17 counter = ADAM17 inhibitors, counter-screen for ADAM10 exosite inhibitor project, biochemical, QFRET, high throughput | shares compounds with ADAM10 inh | 0.5% of 2,100 active | ADAM17 QFRET peptide cleavage, EDANS fluorescence | inhibition, % at 6.95 µM;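 active = mean triplicate inhibition above the solvent-only control wells' mean plus 3 SD, cut at about 12% in these data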;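 also: 0% = DMSO wells and 100% = marimastat wells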
Numbers without * were called inactive; nt = not tested or not shown.

SMILES | FAS-TE inh | NR3A LBD binder | ADAM10 inh | KLK7 zymogen act | ADAM17 inh | ADAM10 confirm | ADAM17 counter
CCCCNS(=O)(=O)/C=C/c1ccccc1CNC(=O)OC(C)(C)C | nt | nt | 1 | 1 | -1 | nt | nt
O=C1CCCCC1CCS(=O)(=O)NCc1ccccc1 (stereo not given) | nt | nt | -2 | 0 | -1 | nt | nt
COc1cc(OC)c(N(C)S(=O)(=O)c2cccc(C(=O)OCC(=O)c3c[nH]c4ccccc34)c2)cc1Cl | 36 | 26* | 32* | -2 | -1 | 14 | 5
O=C(N/N=C/c1coc2ccccc2c1=O)c1cccc([N+](=O)[O-])c1 | 19 | -5 | 5 | 0 | -21 | nt | nt
COC(=O)[C@]12C[C@H](CC(=O)NCCc3ccccc3OC)C(=O)N(CCc3ccc(OC)c(OC)c3)C1=C[C@H](COCc1ccccc1)O[C@@H]2C | nt | nt | 21* | 1 | 8 | 2 | 1
Cc1cc(-c2ccccc2)c(C#N)c(SCC(N)=O)n1 | 0 | 0 | -9 | 0 | -3 | nt | nt
C#CCNC(=O)C[C@H]1C[C@@]2(C(=O)OC)C(=C[C@H](COCc3ccccc3)O[C@@H]2C)N(CCC2=CCCCC2)C1=O | nt | nt | -5 | 1 | -1 | nt | nt
CCOc1ccc(OCCC(=O)OCC(=O)Nc2ccc(C)c(S(=O)(=O)N3CCCCC3)c2)cc1 | 19 | 9 | 23* | 1 | 8 | 8 | 2
C[C@@H]1CCCCO[C@@H](CN(C)C(=O)NC2CCCCC2)[C@@H](C)CN([C@H](C)CO)C(=O)c2cc(N(C)C)ccc2O1 | nt | nt | -28 | -1 | -8 | nt | nt
COc1cc(C(=O)NCC(=O)NCCN2C(=O)S/C(=C\c3ccccc3Cl)C2=O)cc(OC)c1OC | 10 | -1 | 20* | 0 | 6 | 0 | 0
CCOc1ccc(-n2c(SC/C=C/c3ccccc3)nnc2-c2ccco2)cc1 | nt | nt | 15 | 0 | 7 | nt | nt
C/C(N)=C(/C#N)C(=O)CSc1nn(-c2ccc(Cl)cc2)c(=S)s1 | 28 | 13* | 24* | 1 | 8 | 4 | 1
C[C@H]1CN=C2N(CCNC(=O)CCC3CCCCC3)[C@H](Cc3ccc(O)cc3)CN21 | -10 | 0 | -14 | 1 | -5 | nt | nt
O=C(C1CC1)N1N=C(c2cccc(Br)c2)CC1(O)C(F)(F)F (stereo not given) | 13 | 0 | 81* | 0 | -4 | -1 | 0
O=C(c1ccccc1I)N1CCC(Oc2cccnc2)CC1 | nt | nt | -6 | 0 | 0 | nt | nt
Cc1cc(C)c2c(N)c(C(=O)Nc3ccccc3Cl)sc2n1 | -2 | -2 | -117 | 0 | -28 | nt | nt
O=C(NCc1ccccc1)C1=C[C@H](c2ccccc2)C[C@H](OCc2ccc(CO)cc2)O1 | 8 | -5 | 20* | 0 | 8 | 1 | 1
CCOC(=O)Cc1c(Cl)c2ccccc2[nH]c1=O | -4 | -2 | -9 | 0 | -4 | nt | nt
Cc1cc(C(=O)OCC(=O)Nc2cccc(S(=O)(=O)N(C)C)c2)c2ccccc2n1 | 2 | -6 | 0 | 0 | 0 | nt | nt
Cc1[nH]c2ccccc2c1C(=O)c1c(N)[nH]c(C(=O)c2ccccc2)c1-c1ccc(Cl)cc1 | nt | nt | 21* | 0 | 5 | 8 | 2
O=C(COC(=O)c1ccc(CO)cc1)Nc1ccc2ccccc2c1 | -6 | 0 | -2 | 0 | -2 | nt | nt
COc1ccc(-c2cn[nH]c2N)cc1OC | -12 | 0 | -2 | 0 | -4 | nt | nt
CCCC/C(O)=C1\C(=O)CC(C)(C)CC1=Nc1ccc(OC)cc1 | 13 | 4 | 41* | -1 | 3 | -1 | 0
Cc1cc(C)c(C(=O)OCC(=O)Nc2cccc(S(=O)(=O)N3CCCCC3)c2)c(C)c1 | 22 | 6 | 28* | 0 | 13* | 8 | 4
Nc1ccc2c(c1)Nc1ccccc1CC2 | -2 | -2 | 24* | 0 | 4 | 0 | 1
SMILES | FAS-TE inh | NR3A LBD binder | ADAM10 inh | KLK7 zymogen act | ADAM17 inh | ADAM10 confirm | ADAM17 counter
O=C1NC[C@H](c2ccccc2)OC(=O)[C@@H](Cc2ccc(F)cc2)CC/C=C/C[C@@H]1CC(=O)N(CCO)Cc1ccccc1 | 13 | -3 | 23* | 0 | 6 | 0 | 2
CCC1(OC(=O)CN(C)C)C(=O)OCc2c1cc1n(c2=O)Cc2cc3c(N)cccc3nc2-1 (stereo not given) | -5 | -2 | nt | nt | nt | nt | nt
O=C(CSc1nc2ccccc2nc1N1CCCCC1)NCc1ccc(Cl)cc1Cl | nt | nt | 2 | 0 | -3 | nt | nt
CCc1cc2c(=O)nc3n(c2s1)Cc1ccccc1/C3=C(/O)c1cccc([N+](=O)[O-])c1 | 21 | -1 | nt | nt | nt | nt | nt
CCOc1ccc(S(=O)(=O)Nc2cc(OC)c(OC)cc2C(=O)O)cc1 | -6 | 2 | -9 | 0 | -5 | nt | nt
CCOC(=O)c1ccc(NC(=S)NC(=O)c2cncc(Br)c2)cc1 | -4 | 0 | 75* | 0 | -2 | 0 | 0
CN(C(=O)c1cccc(NC(=O)Cc2ccc(NC(=O)C3CCN(C(=O)C4CCCCC4)CC3)cc2)c1)C1CCCC1 | -3 | -3 | -3 | 0 | 0 | nt | nt
CCOc1cc(/C=N/NC(=O)c2cccc([N+](=O)[O-])c2)ccc1OS(=O)(=O)c1ccccc1 | 27 | 1 | 28* | 0 | 6 | 4 | 1
COc1ccccc1NC(=O)c1ccc(C)c(S(=O)(=O)N2CCCCC2)c1 | 19 | 2 | 14 | 0 | 7 | nt | nt
Clc1ccccc1CN(Cc1ccccc1)c1ncnc2nc[nH]c12 | 7 | -23 | 20* | 0 | 6 | 7 | 3
O=C1N[C@@H](Cc2c[nH]c3ccccc23)COC(=O)[C@H](Cc2ccc(F)cc2)C/C=C\C[C@H]1CC(=O)N(CCO)Cc1ccccc1 | 14 | 8 | 22* | 1 | 5 | 6 | 2
CSc1nc2cc(Oc3cccc(Cl)c3Cl)c(Cl)cc2[nH]1 | 16 | -7 | 20* | 0 | 7 | 8 | 2
O=C(Nc1ccccc1)C1=C[C@H](c2ccc(C(F)(F)F)cc2)C[C@H](OCc2ccc(CO)cc2)O1 | nt | 8 | 26* | 0 | 8.6* | 7 | 3
OC(c1ccccc1)(c1nc(-c2ccc(Cl)cc2)cs1)C(F)(F)F (stereo not given) | 43 | nt | 23* | -1 | 8 | 11 | 3
COC(=O)c1ccc(NC(=O)C2C3C=CC(C3)C2C(=O)O)cc1 (stereo not given) | -2 | 3 | -4 | 0 | -4 | nt | nt
